From PubChem BioAssay (Tox21)
Inconclusive results are not listed. Where a call stands in place of a potency, no number is given. A number with no mark means an inactive call. Active and inactive are the calls of the source. Unless noted, calls come from the whole dose curve; as a rule, active = well fitted curve in the direction sought with a large enough effect in the repeat runs; inconclusive = weak or mixed curves; inactive = no such curve, though single readings can be large; an effect the other way counts as inactive or inconclusive.

How the values were obtained:
[1] = qHTS assay to identify aromatase inhibitors - cell viability counter screen (AID 743084);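 note: cells stimulated with testosterone during compound exposure; nearly all actives have a fitted effect of over 55% in size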; note: potency is the fitted concentration of half-maximal effect
[2] = target: Aryl hydrocarbon receptor (Homo sapiens) (UniProt P35869); assay: qHTS assay to identify small molecule that activate the aryl hydrocarbon receptor (AhR) signaling pathway (AID 743085); note: nearly all actives have a fitted effect of over 15% in size; note: potency is the fitted concentration of half-maximal effect;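 for activation: HG2L7.5c1 human HepG2 liver cells with stably integrated DRE-driven firefly reporter; series mostly up to about 70 µM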
In short: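 A multiplexed format paired cell viability (CellTiter-Fluor fluorescence) with AhR-dependent luciferase output (ONE-Glo luminescence) in the same wells of HepG2 DRE-luc cells after 24 h compound exposure at 37C.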

[3] = qHTS assay to identify small molecule that activate the aryl hydrocarbon receptor (AhR) signaling pathway - cell viability counter screen (AID 743086); note: nearly all actives have a fitted effect of over 45% in size; note: potency is the fitted concentration of half-maximal effect
In short: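 Cytotoxicity counter screen: CellTiter-Fluor signal (30 min, 37 C) in 4000 HepG2 cells/well carrying the DRE-luciferase reporter, following 24 h compound exposure at 37 C.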

[4] = target: Peroxisome proliferator-activated receptor gamma (Homo sapiens) (UniProt P37231); assay: qHTS assay to identify small molecule agonists of the peroxisome proliferator-activated receptor gamma (PPARg) signaling pathway (AID 743094; active = well fitted activation curve with a large enough effect in the signal ratio in the repeat runs, not every such curve was filed as active; the % refers to the signal ratio)
In short: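 Cell-based bla reporter, HEK293H background, PPARg-driven UAS. Pre-incubation 5 h, 37C, 5% CO2. Compound 17 h, 37C. Substrate 1 h RT; fluorescence.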

[5] = target: Peroxisome proliferator-activated receptor gamma (Homo sapiens) (UniProt P37231); assay: qHTS assay to identify small molecule antagonists of the peroxisome proliferator-activated receptor gamma (PPARg) signaling pathway (AID 743191; calls by dose curve; note: nearly all actives have a fitted effect of over 30% in size; note: potency is the fitted concentration of half-maximal effect)
In short: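 Beta-lactamase reporter under UAS control in HEK293H PPARg-bla cells; compound treatment 17 h at 37C. Read-out: fluorescence intensity after 1 h room-temperature incubation with LiveBLAzer B/G FRET substrate.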

[6] = qHTS assay for small molecule agonists of the antioxidant response element (ARE) signaling pathway (AID 743202; active = well fitted activation curve with a large enough effect in the signal ratio in the repeat runs, not every such curve was filed as active; the % refers to the signal ratio; note: potency is the fitted concentration of half-maximal effect)
In short: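 Beta-lactamase reporter activity, read as fluorescence intensity, reflects ARE/Nrf2 pathway induction in HepG2 cells after 16 h compound exposure at 37 C; substrate loading was 2 h at room temperature.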

[7] = qHTS assay for small molecule activators of the heat shock response signaling pathway (AID 743210; active = well fitted activation curve with a large enough effect in the signal ratio in the repeat runs, with a control signal flat, not every such curve was filed as active; the % refers to the signal ratio;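 note: HeLa cells with beta-lactamase reporter driven by heat shock elements; series mostly up to about 63 µM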)
In short: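 Fluorescence from a cleaved B/G FRET substrate (2.5 h, room temp) reports HSE-driven beta-lactamase in HeLa cells treated 5 h at 37 C with DMSO-dissolved compounds.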

[8] = qHTS assay to identify small molecule antagonists of the peroxisome proliferator-activated receptor gamma (PPARg) signaling pathway - cell viability counter screen (AID 743194); note: nearly all actives have a fitted effect of over 55% in size
In short: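 Viability was measured as CellTiter-Glo luminescence in GeneBLAzer PPARg UAS-bla HEK293H cells. These cells had been exposed 17 h at 37 C to compounds together with rosiglitazone at 50 nM final, with the beta-lactamase readout taken in the same wells.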

[9] = qHTS assay for small molecule agonists of the antioxidant response element (ARE) signaling pathway - cell viability counter screen (AID 743203; calls by dose curve; note: nearly all actives have a fitted effect of over 55% in size)
In short: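 Measured in the same wells as the beta-lactamase ARE reporter, this read-out is CellTiter-Glo luminescence from HepG2 ARE-bla cells given compounds for 16 hrs.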

[10] = qHTS assay for small molecule activators of the heat shock response signaling pathway - cell viability counter screen (AID 743209); note: nearly all actives have a fitted effect of over 50% in size
In short: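 Same-well multiplex: after 2.5 h room-temperature incubation with LiveBLAzer B/G substrate and fluorescence reading, CellTiter-Glo reagent was added to HSE-bla HeLa cells that had received compound for 5 h at 37 C; luminescence read after 30 min.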

Chain of Peroxisome proliferator-activated receptor gamma (Homo sapiens) (P37231 whole entry, looked up): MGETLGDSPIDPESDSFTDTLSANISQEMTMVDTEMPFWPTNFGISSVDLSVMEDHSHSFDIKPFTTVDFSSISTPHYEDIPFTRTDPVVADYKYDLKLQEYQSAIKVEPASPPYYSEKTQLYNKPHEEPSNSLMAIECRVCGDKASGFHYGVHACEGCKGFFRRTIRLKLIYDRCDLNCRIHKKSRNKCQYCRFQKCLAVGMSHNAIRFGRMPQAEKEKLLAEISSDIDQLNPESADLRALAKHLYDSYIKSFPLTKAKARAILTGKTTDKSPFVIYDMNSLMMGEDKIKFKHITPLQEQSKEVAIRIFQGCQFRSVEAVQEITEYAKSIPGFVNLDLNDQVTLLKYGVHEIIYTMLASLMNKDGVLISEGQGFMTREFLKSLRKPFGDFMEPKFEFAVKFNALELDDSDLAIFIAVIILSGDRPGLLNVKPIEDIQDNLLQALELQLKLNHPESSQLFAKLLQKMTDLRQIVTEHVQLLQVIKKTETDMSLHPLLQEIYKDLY
Chain of Aryl hydrocarbon receptor (Homo sapiens) (P35869 whole entry, looked up): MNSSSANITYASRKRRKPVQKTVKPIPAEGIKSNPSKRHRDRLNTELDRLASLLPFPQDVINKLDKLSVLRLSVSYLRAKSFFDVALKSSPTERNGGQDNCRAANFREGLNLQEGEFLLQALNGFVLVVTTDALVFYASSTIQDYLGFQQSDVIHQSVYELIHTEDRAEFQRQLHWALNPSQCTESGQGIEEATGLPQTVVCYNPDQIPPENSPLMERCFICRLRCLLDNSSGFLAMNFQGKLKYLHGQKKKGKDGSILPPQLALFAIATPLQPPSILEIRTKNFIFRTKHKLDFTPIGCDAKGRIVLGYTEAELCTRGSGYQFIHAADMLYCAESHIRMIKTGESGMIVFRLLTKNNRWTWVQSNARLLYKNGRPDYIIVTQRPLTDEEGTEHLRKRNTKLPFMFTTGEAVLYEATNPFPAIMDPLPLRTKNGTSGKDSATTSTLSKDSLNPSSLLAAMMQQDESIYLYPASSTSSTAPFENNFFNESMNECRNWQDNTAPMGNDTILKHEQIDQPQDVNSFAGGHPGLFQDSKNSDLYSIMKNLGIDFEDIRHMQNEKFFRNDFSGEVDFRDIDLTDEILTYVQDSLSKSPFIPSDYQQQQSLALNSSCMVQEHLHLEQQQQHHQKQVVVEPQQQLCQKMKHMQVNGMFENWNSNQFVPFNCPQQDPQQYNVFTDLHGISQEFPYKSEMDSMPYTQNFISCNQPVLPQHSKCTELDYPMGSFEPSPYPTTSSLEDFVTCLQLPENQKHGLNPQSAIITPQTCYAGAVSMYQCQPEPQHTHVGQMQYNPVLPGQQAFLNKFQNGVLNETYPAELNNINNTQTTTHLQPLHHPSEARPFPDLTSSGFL

Compound	Potency [1]	Potency [2]	Potency [3]	Potency [4]	Potency [5]	Potency [6]	outcome [7]	Potency [8]	Potency [9]	outcome [10]
O=C(O)c1ccccc1-n1cc(C(=O)O)c(=O)c2cc(Nc3c(F)cc(F)cc3Cl)c(Cl)cc21	inactive	inactive	inactive	inactive	inactive	inactive	inactive	–	–	–
CCCCCCOC(=O)c1ccccc1	inactive	inactive	inactive	inactive	inactive	–	inactive	inactive	inactive	inactive
C=Cc1ccc(C=C)cc1	inactive	inactive	inactive	inactive	inactive	inactive	inactive	–	inactive	inactive
CCOc1ccccc1O	inactive	inactive	inactive	inactive	–	inactive	inactive	inactive	inactive	inactive
O=C1c2ccccc2C(=O)C1c1ccc2ccccc2n1	inactive	10.8 µM (active)	inactive	inactive	inactive	–	inactive	inactive	inactive	–
COc1cc(C)c(Cc2cnc(N)nc2N)cc1OC	inactive	inactive	inactive	inactive	–	inactive	inactive	inactive	inactive	inactive
COc1ccc(CN(CCN(C)C)c2ncccn2)cc1	inactive	inactive	inactive	inactive	inactive	–	inactive	inactive	inactive	inactive
NC(=O)c1ccccc1C(N)=O	inactive	54.7 µM (active)	inactive	inactive	–	24.4 µM (active)	inactive	inactive	inactive	inactive
O=S(=O)(O)c1cc(Cl)c(Cl)cc1Cl	inactive	inactive	inactive	inactive	inactive	–	inactive	inactive	–	–
Cc1c(Cl)cccc1[N+](=O)[O-]	inactive	inactive	inactive	inactive	inactive	–	inactive	inactive	inactive	inactive
CCCCC(CC)COCCC#N (configuration not stated)	inactive	inactive	inactive	inactive	–	inactive	inactive	inactive	inactive	–
CC1(C)CC(=O)CC(C)(C)N1	inactive	inactive	inactive	inactive	inactive	–	inactive	–	–	inactive
CC(CN=Cc1ccccc1O)N=Cc1ccccc1O (configuration not stated)	inactive	27.3 µM (active)	inactive	inactive	inactive	–	inactive	inactive	inactive	inactive
OCCc1ccncc1	inactive	inactive	inactive	inactive	inactive	–	inactive	inactive	–	inactive
Cc1ccc(NC=O)c(C)c1	inactive	inactive	inactive	inactive	–	inactive	inactive	inactive	inactive	inactive
COc1ccc(C(=O)c2ccc(C)cc2)c(O)c1	inactive	9.44 µM (active)	inactive	inactive	inactive	–	inactive	inactive	–	inactive
C=CC(O)CCCCC (configuration not stated)	inactive	inactive	inactive	inactive	–	inactive	inactive	inactive	inactive	–
O=C(O)COCC(=O)O	inactive	inactive	inactive	inactive	–	inactive	inactive	inactive	inactive	inactive
SCCOCCOCCS	inactive	inactive	inactive	inactive	inactive	–	inactive	inactive	inactive	inactive
CC(C)NC(=O)c1ccccc1N	inactive	inactive	inactive	inactive	inactive	–	inactive	inactive	inactive	inactive
CC1(C)CC(O)CC(C)(C)N1[O]	inactive	inactive	inactive	inactive	inactive	–	inactive	inactive	inactive	–
Cc1ccc(S(=O)(=O)NC(=O)NC2CCCC2)cc1	inactive	inactive	inactive	inactive	inactive	inactive	inactive	–	inactive	inactive
O=C1C=CCCC1	inactive	inactive	inactive	inactive	inactive	–	inactive	inactive	inactive	inactive
c1ccc(CCNc2nc(-c3ccccc3)cs2)cc1	inactive	15 µM (active)	inactive	inactive	inactive	–	inactive	inactive	inactive	inactive
CC(C)CCCCCOC(=O)CS	inactive	inactive	inactive	inactive	inactive	–	inactive	inactive	inactive	inactive
CCCCOC(=O)CC#N	inactive	inactive	inactive	inactive	inactive	–	–	inactive	–	inactive
CCCN(C1CCN(C(=O)C2CCNCC2)CC1)[C@@H]1CCc2ccc(OC)cc2C1	inactive	inactive	inactive	inactive	inactive	–	inactive	inactive	–	inactive
CC(C)=CCCC(C)C=O (configuration not stated)	inactive	inactive	inactive	inactive	inactive	–	inactive	–	inactive	–

Compound	Potency [1]	Potency [2]	Potency [3]	Potency [4]	Potency [5]	Potency [6]	outcome [7]	Potency [8]	Potency [9]	outcome [10]
CC(C(=O)O)c1ccc2c(c1)Cc1cccnc1O2 (configuration not stated)	inactive	inactive	inactive	inactive	–	inactive	inactive	inactive	inactive	inactive
CCOC(=O)CC(O)(CC(=O)OCC)C(=O)OCC	inactive	inactive	inactive	inactive	inactive	–	inactive	inactive	–	inactive
Cc1cc(C)c(C)c(O)c1	inactive	inactive	inactive	inactive	inactive	–	inactive	inactive	inactive	inactive
CCc1ccc(C(=O)C(C)CN2CCCCC2)cc1 (configuration not stated)	inactive	inactive	inactive	inactive	inactive	–	inactive	inactive	inactive	–
Cc1cc(C)n(CO)n1	inactive	inactive	inactive	inactive	–	inactive	inactive	inactive	inactive	inactive
CCCCOc1ccc(N)cc1	inactive	inactive	inactive	inactive	–	inactive	inactive	inactive	inactive	inactive
Nc1ncnc2c1ncn2[C@@H]1O[C@H](CO)[C@@H](O)[C@H]1O	inactive	inactive	inactive	inactive	inactive	–	inactive	inactive	inactive	inactive
CC(O)C(C)O (configuration not stated)	inactive	inactive	inactive	inactive	inactive	–	inactive	inactive	inactive	inactive
CC(C)=CCC[C@H](C)CCO	inactive	inactive	inactive	inactive	–	inactive	inactive	inactive	inactive	inactive
CCCCCCCCC(=O)OCC(C)OC(=O)CCCCCCCC (configuration not stated)	inactive	inactive	inactive	inactive	–	inactive	–	inactive	inactive	inactive
O=C(O)c1cc(C(=O)O)cc([N+](=O)[O-])c1	inactive	inactive	inactive	inactive	–	inactive	inactive	inactive	inactive	inactive
CCCCOC(=O)C(C)Oc1ccc(Oc2ccc(C(F)(F)F)cn2)cc1 (configuration not stated)	inactive	inactive	inactive	inactive	–	–	inactive	inactive	inactive	inactive
O=C(NC1CCN(CCc2c[nH]c3ccccc23)CC1)c1ccccc1	inactive	29.8 µM (active)	inactive	–	–	–	inactive	inactive	inactive	–
O=C1c2ccccc2C(=O)C1c1ccc2cc(S(=O)(=O)O)cc(S(=O)(=O)O)c2n1	29.5 µM (active)	inactive	33.1 µM (active)	inactive	–	–	inactive	inactive	inactive	inactive
CS(C)=O	inactive	inactive	inactive	inactive	–	–	–	inactive	inactive	inactive
NCCOCCOCCN	inactive	inactive	inactive	–	inactive	48.6 µM (active)	–	inactive	inactive	inactive
C[C@]12CCC(=O)C=C1[C@@H]1C[C@@H]1[C@H]1[C@@H]3[C@@H]4C[C@@H]4[C@@]4(CCC(=O)O4)[C@@]3(C)CC[C@@H]12	inactive	inactive	inactive	–	–	–	inactive	inactive	inactive	inactive
CCCCCCCCCCCCSCCOCCO	inactive	inactive	inactive	inactive	–	–	inactive	inactive	inactive	inactive
CCC(CC)C(=O)O	inactive	inactive	inactive	inactive	–	inactive	inactive	inactive	–	inactive
Oc1ccc(Oc2ccccc2)cc1	inactive	inactive	inactive	inactive	–	–	inactive	inactive	inactive	–
Nc1nc(Cl)nc2c1ncn2[C@H]1C[C@H](O)[C@@H](CO)O1	inactive	inactive	inactive	–	–	inactive	inactive	inactive	inactive	inactive
O=C(O)c1cccnc1Nc1cccc(C(F)(F)F)c1	inactive	inactive	inactive	–	11.9 µM (active)	–	inactive	–	inactive	–
CC(C)CC(C)(C)C	inactive	inactive	inactive	inactive	–	inactive	inactive	inactive	–	–
CC(=O)Nc1ccn(C2COC(COC(=O)c3ccccc3)O2)c(=O)n1 (configuration not stated)	inactive	inactive	inactive	–	–	inactive	inactive	inactive	–	inactive
CCC(=O)O[C@@H]1C[C@H]2CC[C@]1(C)C2(C)C	inactive	inactive	inactive	inactive	–	–	inactive	inactive	inactive	inactive
CC1=C(C)C(=O)C(C(CCCCCC(=O)O)c2ccccc2)=C(C)C1=O (configuration not stated)	inactive	inactive	inactive	–	inactive	–	inactive	inactive	–	inactive
CCCCCCCCOCCCN	inactive	inactive	inactive	inactive	–	–	inactive	–	–	inactive
